Most compounds without a hit are left out; they make up all but 1.4% or so of the library.
MenB inh – M. tuberculosis MenB inhibitors, primary screen, biochemical, absorbance; actives 0.43% (n = 100,000); MenB enzyme assay, absorbance read-out; inhibition, % (test concentration not listed); in the data active = inhibition above about 21%, passing the limit was not always enough
Target sequence (P9WNP5 whole entry, looked up): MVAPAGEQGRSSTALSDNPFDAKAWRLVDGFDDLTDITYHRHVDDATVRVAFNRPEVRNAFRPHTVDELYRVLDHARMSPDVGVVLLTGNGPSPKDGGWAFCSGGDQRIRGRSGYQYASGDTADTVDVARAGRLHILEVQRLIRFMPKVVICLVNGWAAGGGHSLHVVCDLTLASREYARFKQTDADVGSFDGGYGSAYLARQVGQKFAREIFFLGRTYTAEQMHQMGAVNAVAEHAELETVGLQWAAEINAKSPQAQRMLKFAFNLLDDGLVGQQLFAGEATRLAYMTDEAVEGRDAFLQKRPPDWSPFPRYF
Polio RdRp inh – poliovirus RdRp elongation inhibitors, primary screen, biochemical, fluorescence polarization, total intensity; poliovirus polymerase elongation; hits give low values; Genome polyprotein (Poliovirus type 1 (strain Mahoney)), P03300; AID 588519, 2011; % elongation, % (compound at 16.7 µg/mL); actives 0.66% (n = 150,000); in the data active = % elongation below about 90%
Mtb MbtI inh – MbtI salicylate synthase inhibitors, primary screen, biochemical, fluorescence intensity; purified MbtI enzyme, fluorescence intensity read-out; inhibition, % (concentration not given with the values); actives 0.89% (n = 100,000); AID 493033, 2011; in the data active = inhibition mostly above about 56%, no sharp cut-off; inactive = mostly below about 77%
Active calls of the source: *; i = inactive; nt = no result given.

SMILES	MenB inh	Polio RdRp inh	Mtb MbtI inh
COc1ccc(CCN2C(=O)CC(=O)NC2=S)cc1OC	-120.7	100.0	27.4
CC(C)c1nc2ccc(N)cc2s1	26.0	101.0	31.9
Cc1cnc(C(=O)N(CC(=O)Nc2cccc(C)c2C)CC2CCCO2)cn1 (stereo not drawn)	-11.2	101.0	-5.0
CCc1ccc(CN2CCC(N3CCCCC3)CC2)cc1	-14.6	95.0	nt
Cc1ccc(C2=N/C(=C\c3c(C)nn(-c4ccccc4)c3N3CCCC3)C(=O)O2)s1	-11.2	28.0*	-1.5
O=C(O)Cn1c2ccccc2c2n[nH]c(=S)nc21	-22.1	101.0	90.1*
O=C(NCc1ccccc1)c1ccc(CS(=O)c2ccccc2)o1 (stereo not drawn)	4.0	102.0	-4.2
c1ccc(NCc2cccnc2)cc1	9.9	102.0	0.0
CC(C)C/C(O)=C/c1nc2cc(Cl)ccc2oc1=O	84.5*	101.0	21.7
CC(C)(C)C1=NN(c2nc3ccc(Cl)cc3s2)C(=O)C1	8.8	106.0	60.2*
O=C(O)C(Cc1cnc[nH]1)N1C(=O)C2C3c4ccccc4C(c4ccccc43)C2C1=O (stereo not drawn)	-3.1	101.0	-3.6
CCCNc1nc(-c2ccccc2)cs1	8.4	101.0	63.5
COc1ccc(-c2nc(N)s[n+]2-c2ccccc2)cc1	nt	102.0	97.7*
O=C1C(Sc2ncn[nH]2)=C/C(=N/S(=O)(=O)c2cccs2)c2ccccc21	-29.7	87.0*	90.1
N#Cc1c(N)sn(-c2ccccc2)c1=S	-5.5	79.0*	94.2*
O=C(CSC(=O)c1ccccc1)Nc1ccc(C(F)(F)F)cc1	nt	100.0	41.8
Cc1ccc(-c2cn3c(=S)[nH]nc3s2)cc1	-50.8	100.0	97.7*
CCOc1ccc2c(c1)[nH]c(=S)n2C	-50.1	95.0	78.5*
CNC(=O)CN1C(=O)c2cccc3cccc1c23	-41.3	101.0	22.8
COc1ccc(NC2=C(c3ccccc3)C(=O)c3ccccc32)cc1Cl	nt	108.0	nt
Brc1ccc(-c2csc(NN=C3CCCC3)n2)cc1	-35.8	101.0	79.8*
O=C1NC(CCc2ccccc2)C(=O)N1Cc1cc(=O)n2ccsc2n1 (stereo not drawn)	11.8	98.0	16.4
COc1ccc(Cl)cc1NC1=NCC(C)S1 (stereo not drawn)	-27.4	103.0	-10.1
Cc1cc(C)n(-c2ccc(Cl)c(C(=O)OCc3ccccc3)c2)n1	-30.4	107.0	nt
COC(=O)CSC(C)c1nc2ccccc2c(=O)[nH]1 (stereo not drawn)	-18.5	108.0	11.8
SMILES	MenB inh	Polio RdRp inh	Mtb MbtI inh
c1ccc(Nc2nc3c(ccc4ccccc43)s2)cc1	-19.3	83.0*	nt
N#CCCn1c(=S)[nH]c2ccccc21	-10.7	82.0*	98.9
O=C1CN=C(Nc2ccccc2Cl)N1Cc1ccccc1	-21.8	103.0	-4.9
CCOC(=O)Cc1csc(SCC(=O)N2CC(=O)Nc3ccccc32)n1	12.9	104.0	22.3
CC1CN(Cn2nc(-c3cccc(S(=O)(=O)N4CCOCC4)c3)oc2=S)CC(C)O1 (stereo not drawn)	-41.8	102.0	7.2
COc1cccc(C=C2C(=O)N(C)C(=S)N(C)C2=O)c1OC	-76.4	95.0	93.5*
O=C(O)C1C2C=CC(C2)C1C(=O)N1CCN(Cc2ccccc2)CC1 (stereo not drawn)	-28.2	80.0*	-1.1
CCn1c(SC)nnc1C1CCN(CC(=O)N(c2ccccc2)c2ccccc2)CC1	-28.8	103.0	-7.1
O=C(CCCn1c(=O)oc2ccccc21)N1CCCc2ccccc21	0.5	99.0	1.6
O=C(O)c1ccc2nc(-c3cc4cccc(O)c4oc3=O)[nH]c2c1	nt	79.0*	nt
O=C(Cc1coc2cc(O)ccc12)OCc1ccccc1C(F)(F)F	-16.9	100.0	-7.6
CN(C)C(=O)CSCc1c(Cl)cccc1Cl	-8.7	34.0*	4.0
N#CC(C#N)=Cc1ccc(OC(=O)c2ccccn2)cc1	-163.3	87.0*	33.5
COc1ccc(CNC(=O)c2ccc(N3CC4CC(C3)c3cccc(=O)n3C4)c(N)c2)cc1 (stereo not drawn)	-12.7	99.0	-6.3
Cn1ncc2c(c(SCc3ccc(Cl)cc3Cl)nn2C)c1=O	-17.3	101.0	20.8
Cc1ccc2nc3n(c(=O)c2c1)CCCc1nn(-c2nc(C)cc(C)n2)c(N)c1-3	-2.1	104.0	4.5
CN(C)Cn1c(=S)oc2cc(S(=O)(=O)Nc3ccccc3Cl)ccc21	-17.5	101.0	-3.6
CCN(C(=O)Cn1c(=O)oc2cc(S(=O)(=O)N3CCCCC3)ccc21)c1ccccc1	nt	105.0	nt
Cc1cc(C(=O)OCc2cc(Cl)cc3c2OCOC3)c(C)o1	-22.5	107.0	1.8
Cc1cccc(N2CCN(CC(=O)NCC(F)(F)F)CC2C)c1 (stereo not drawn)	9.2	101.0	1.9
Cc1c(Cc2ccc3c(c2)OCO3)sc(NC(=O)c2ccco2)c1C(N)=O	-4.0	101.0	-3.2
CC(C)Oc1ccc(CNC(=O)c2cnc3sc(N4CCCCCC4)nn3c2=O)cc1	nt	108.0	nt
CC(C)CC(=O)Nc1nn2c(COc3ccccc3)nnc2s1	-38.1	99.0	22.0
Cc1ccc(NC(=O)C2=CC(c3cccs3)=NS(=O)(=O)N2C)cc1	nt	106.0	nt
COc1ccc(C2C(C#N)=C(N)OC(C3CC3)=C2C#N)cc1 (stereo not drawn)	-4.8	104.0	-21.1
SMILES	MenB inh	Polio RdRp inh	Mtb MbtI inh
O=c1[nH]sc2ccccc12	51.1*	98.0	105.1
CN1CCCN(C(=O)c2csc3ccccc23)CC1	-38.2	105.0	-10.3
CO[C@@H]1[C@H](OC(N)=O)C(O)[C@H](Oc2ccc3c(O)c(NC(=O)c4ccc(O)c(CC=C(C)C)c4)c(=O)oc3c2C)OC1(C)C (stereo partly drawn)	-7.3	101.0*	-3.9
N#Cc1ccc(C(=O)OC2CCCCC2=O)cc1 (stereo not drawn)	1.3	102.0	10.8
CN(C(=O)COC(=O)Cn1cnc2ccccc2c1=O)c1ccccc1	-12.0	111.0	-11.2
Cc1c2cnn(-c3ccccc3)c(=O)c2c(C)n1CCCC(=O)Nc1cccc(F)c1	nt	82.0*	nt
O=C1c2ccccc2C(=O)N1c1ccc2ncccc2c1	-3.1	108.0	nt
Cn1cc(NC(=O)Nc2ccccc2F)c2ccccc2c1=O	-8.4	84.0*	-31.5
Cc1cc(SC#N)ccc1N	6.5	98.0	18.9
Cn1c(SCC(=O)Nc2ccccc2)nc2c(c1=O)SCC2	-11.1	97.0	17.2
CC(=O)N1CCN(C(=S)c2ccc(-c3cccc(Cl)c3Cl)o2)CC1	-24.0	102.0	96.3*
CCO/C=C1/C(=O)N(c2ccc(S(=O)(=O)N3CCOCC3)cc2)C(=O)c2ccccc21	-22.9	96.0	17.4
O=C(O)c1cc(Cl)c(Cl)cc1C(=O)O	-13.8	101.0	-11.6
CC(Nc1ccc(Cl)cc1)C(=O)N/N=C/c1cccc(O)c1 (stereo not drawn)	-8.6	103.0	-1.4
Nc1ccc2nc(CO)[nH]c2c1	1.5	100.0	9.6
Cc1nc2c3ccccc3nc(NNC(=O)CCC(=O)N3CCN(c4cc(Cl)ccc4C)CC3)n2n1	nt	107.0	nt
CC1(C)CC(=O)C2=C(C1)NC(=O)NC2c1c(O)ccc2ccccc12 (stereo not drawn)	1.7	107.0	-12.1
Cc1nc2sccn2c1C(=S)NC(=O)c1ccccc1F	-124.4	95.0	15.3
O=C(O)C1(c2ccccc2)CCC(Nc2ccccc2)C1 (stereo not drawn)	-4.6	69.0*	nt

From PubChem
